Experimental findings from PubChem BioAssay (Tox21) are described below.

Inconclusive results are not listed. Activity calls are given as the source filed them. Calls follow the shape of the dose curve; as a rule, active = well fitted activation curve with a large enough effect in the signal ratio in the repeat runs (not every such curve was filed as active); inconclusive = weak or mixed curves, or effect the other way; inactive = no such curve, though single readings can be large or run the other way; the % refers to the signal ratio.
% is scaled to controls: 0 for no effect and ±100 for the full control effect.

Sequence of Peroxisome proliferator-activated receptor gamma (Homo sapiens) (P37231 whole entry, looked up): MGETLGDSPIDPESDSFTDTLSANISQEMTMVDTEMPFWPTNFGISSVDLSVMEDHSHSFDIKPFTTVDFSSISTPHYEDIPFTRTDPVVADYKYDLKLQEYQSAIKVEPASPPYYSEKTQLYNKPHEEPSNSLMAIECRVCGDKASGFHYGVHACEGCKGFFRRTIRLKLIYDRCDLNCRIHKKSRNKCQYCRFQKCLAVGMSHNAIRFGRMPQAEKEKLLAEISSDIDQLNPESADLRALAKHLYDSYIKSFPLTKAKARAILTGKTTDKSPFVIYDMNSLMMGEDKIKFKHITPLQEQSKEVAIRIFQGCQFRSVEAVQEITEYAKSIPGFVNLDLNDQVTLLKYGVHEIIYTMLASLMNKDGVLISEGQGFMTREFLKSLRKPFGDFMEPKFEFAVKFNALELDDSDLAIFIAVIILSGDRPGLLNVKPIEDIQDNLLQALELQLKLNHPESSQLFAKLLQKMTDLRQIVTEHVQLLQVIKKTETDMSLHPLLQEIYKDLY

This test addresses Peroxisome proliferator-activated receptor gamma (Homo sapiens) (UniProt P37231). As to the kind of experiment: qHTS assay to identify small molecule agonists of the peroxisome proliferator-activated receptor gamma (PPARg) signaling pathway (AID 743094). Conditions: HEK293H PPARg-UAS-bla, beta-lactamase FRET ratio, 17 h; series mostly up to 57 µM; activation: at the top concentration. From the text: U.S. Tox21 Program National Center for Advancing Translational Sciences [NCATS] NIH Chemical Genomics Center [NCGC] U.S. Environmental Protection Agency [EPA] National Institutes of Environmental Health Sciences [NIEHS] National Toxicology Program [NTP] U.S. Food and Drug Administration [FDA] Tox21 Assay Overview: The peroxisome proliferator-activated receptors (PPARs) are lipid-activated transcription factors of the nuclear receptor superfamily with three distinct subtypes namely PPAR alpha, PPAR delta (also called PPAR beta) and PPAR gamma (PPARg). All these subtypes heterodimerize with Retinoid X receptor (RXR) and these heterodimers regulate transcription of various genes. PPAR-gamma receptor (glitazone receptor) is involved in the regulation of glucose and lipid metabolism. To identify the compounds that activate PPAR-gamma signaling, GeneBLAzer PPAR gamma UAS-bla HEK293H cell line (Invitrogen, Carlsbad, CA, USA) containing a beta-lactamase reporter gene under control of the control of an upstream activator sequence (UAS) stably integrated into HEK293H cells was used to screen Tox21 compound library.
Tox21 Assay Protocol Summary: PPARg-bla cells were dispensed at 3000 cells/6uL/well in 1536-well black wall/clear bottom plates using a Multidrop Combi (Thermo Fisher Scientific, Waltham, MA) dispenser. After the assay plates were incubated at 37C and 5% CO2 for 5 h, 23 nL of compounds dissolved in DMSO, positive controls or DMSO only was transferred to the assay plate by a Pintool station (Kalypsys, San Diego, CA). The assay plates were incubated at 37C for 17 h. After 1 uL of LiveBLAzerTM B/G FRET substrate was added using a Bioraptr Flying Reagent Dispenser (FRD) workstation (Beckman Coulter, Indianapolis, IN, USA), the plates were incubated at room temperature for 1 h, and fluorescence intensity was measured by an Envision plate reader (PerkinElmer, Shelton, CT).
(qHTS replaces the single test concentration by a dilution series.)
Consider `CC(=O)Nc1ccc(/C=N/NC(N)=S)cc1`, for which the Potency result is “inactive”. As for `S=C(S)NCCNC(=S)S`, the “activation” value is -5.65% (inactive).

As to `FC(F)(F)C(F)(F)C(F)(F)C(F)(F)C(F)(F)C(F)(F)CCI`, the “activation” value is -0.202% (inactive). Still for that read-out and setting: with `CN(C(=O)CCCOc1ccc2[nH]c(=O)ccc2c1)C1CCCCC1` the figure was 0.208% (inactive); with `COc1ccccc1OC(=O)Oc1ccccc1OC`, 3.64% (inactive); with `Cc1cccc(C(C)(C)C)c1O`, 0.636% (inactive). `CN1CCC(OC(c2ccccc2)c2ccccc2)CC1`: the “activation” value is -7.41% [at 26.2 µM] (inactive). `O=CNc1ccccc1`: the “activation” value was -4.32% [at 78.9 µM] (inactive). Still for that read-out and setting: with `CCCCOc1ccc(CC(=O)NO)cc1` the figure was -2.61% [at 26.2 µM] (inactive); with `CC(=O)O[C@@H]1C(=O)O[C@@H]2[C@H]1OC(=O)[C@@H]2OC(C)=O`, -0.637% (inactive); with `CC(=O)N(O)CCCCCNC(=O)CCC(=O)N(O)CCCCCNC(=O)CCC(=O)N(O)CCCCCN`, -1.7% [at 26.2 µM] (inactive).

`CC(=O)/C(C)=C/C1C(C)=CCCC1(C)C` (stereo not given): the “activation” value was 1.94% (inactive). With `Cc1cccc(Oc2ccccc2)c1`, the “activation” value was -2.39% (inactive). As to `Cc1cccc(OCCOc2cccc(C)c2)c1`, the “activation” value is -1.57% [at 78.9 µM] (inactive). Take `COCCOCCOCCOCCOC`: the “activation” value was 2.71% (inactive). `Cc1ccc(C(C)c2ccc(C)c(C)c2)cc1C`: the “activation” value is 1.95% (inactive). The same measure, in the same setting: with `CCOC(=O)CC(C)C` the figure was -1.81% (inactive); with `N#CCc1cccc(C(F)(F)F)c1`, -0.517% (inactive); with `CCOc1ccc2[nH]cc(C(=O)NCc3ccccc3)c(=O)c2n1`, -7.26% (inactive). In the case of `C=C(C)C(=O)OCCN(C)C`, the “activation” value was -3.57% [at 78.9 µM] (inactive). For the compound `Cl/C(=C\n1cncn1)c1ccc(Cl)cc1Cl`, the “activation” value was 3.41% (inactive). As for `CCCCOCCOCCOCCOCCO`, the “activation” value is -1.75% (inactive). Still for that read-out and setting: with `NC(=S)N/N=C/c1cccnc1` the figure was -1.5% (inactive); with `CC1=CCC(C(C)C)C=C1` (stereo not given), -2.89% (inactive). For `Cn1sccc1=O`, the “activation” value was 6.69% (inactive).

`C#CCOC(=O)[C@@H](C)Oc1ccc(Oc2ncc(Cl)cc2F)cc1`: the “activation” value was 5.32% (inactive). In the case of `C=C(C)C(=O)OC(C)C`, the “activation” value is -4.86% (inactive). Take `CC[C@]12CCCN3CCc4c(n(c5ccccc45)C(=O)C1)[C@@H]32`: the “activation” value was -3.81% [at 26.2 µM] (inactive).

Regarding `O=C=NC1CCC(CC2CCC(N=C=O)CC2)CC1` (stereo not given), the “activation” value was -5% (inactive). With `Cc1cc(O)ccc1N`, the “activation” value was -0.632% [at 78.9 µM] (inactive). With `CC(=O)[C@@]1(O)CC[C@H]2[C@@H]3C[C@H](C)C4=CC(=O)CC[C@]4(C)[C@H]3CC[C@@]21C`, the “activation” value is 1.02% (inactive). Regarding `C1CCC2OC2C1` (stereo not given), the “activation” value was -8.78% [at 78.9 µM] (inactive).

Take `CCCCOC(=O)/C=C\C(=O)OCCCC`: the “activation” value is -8.66% [at 78.9 µM] (inactive). On the same count and under the same terms, the figure for `CC[C@H](C)[C@H](N)C(=O)O` is 1.48% (inactive); for `c1ccc(OCc2ccc(CCCN3CCOCC3)cc2)cc1` it is -6.23% (inactive). The same measure, in the same setting: with `CC(C)NCC(O)c1cc(O)cc(O)c1` (stereo not given) the figure was 2.76% (inactive). As to `O=C(O)[C@@H]1[C@H]2C[C@H]3c4[nH]c5ccccc5c4CCN3C[C@@H]2CC[C@@H]1O`, the “activation” value was -3.42% [at 26.2 µM] (inactive). As to `CC(C)(C)C1CCCCC1O` (stereo not given), the “activation” value is 0.576% (inactive). Take `N#Cc1cc2ccccc2c2ccccc12`: the “activation” value is 0.981% [at 78.9 µM] (inactive). Take `CN(C)CC[C@@H](c1ccc(Br)cc1)c1ccccn1`: the “activation” value was -4.06% (inactive).
